# Test results as given in PubChem BioAssay.
# The source made the active and inactive calls. Unless noted, no rule for the calls is given here.
# What was measured:
# [1] = test system: XIP peptide (Xip251-270) binding; assay: XIP fragment 251-270 binding compounds – biochemical, small-molecule microarray, fluorescence 635/667 nm, 0.1 µg/mL protein, primary screen (AID 1182); details: fluorescent protein binding, 635 nm, higher = more signal, called active from +8 up or from −8 down
# XIP peptide (Xip251-270) = assay: compounds binding XIP fragment 251-270 – biochemical, small-molecule microarray, fluorescence 635/667 nm, 0.5 µg/mL protein, primary screen (AID 1183); details: fluorescence 635 nm, higher = more signal
# [2] = blood-stage malaria parasite viability loss – strain 3D7, DAPI fluorescence, 100 nL, primary screen (AID 1184);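 also: parasites grown inside human red blood cells in medium with human serum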; details: P. falciparum 3D7 growth, 3 d, higher = more signal
# [3] = molecular target: Homeobox protein Hox-A13 (Mus musculus) (UniProt Q62424); assay: disruptors of Hoxa13 oligonucleotide interaction – biochemical, fluorescence polarization, labeled oligonucleotide, primary screen (AID 1185); details: Hoxa13:DNA binding, 15 min, higher = more signal, called active from +8 up or from −8 down
# Sequence of Homeobox protein Hox-A13 (Mus musculus) (Q62424 whole entry, looked up): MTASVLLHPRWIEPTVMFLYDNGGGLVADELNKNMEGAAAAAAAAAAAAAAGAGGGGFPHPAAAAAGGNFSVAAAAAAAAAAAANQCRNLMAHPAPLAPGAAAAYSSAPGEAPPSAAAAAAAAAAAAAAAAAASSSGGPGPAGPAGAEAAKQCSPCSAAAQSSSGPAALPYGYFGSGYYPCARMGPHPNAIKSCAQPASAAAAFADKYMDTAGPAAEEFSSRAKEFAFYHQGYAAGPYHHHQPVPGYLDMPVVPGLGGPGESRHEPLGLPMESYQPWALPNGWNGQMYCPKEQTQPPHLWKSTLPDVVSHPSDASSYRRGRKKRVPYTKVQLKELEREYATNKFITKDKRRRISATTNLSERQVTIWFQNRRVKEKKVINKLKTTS
# [4] = blockers of DNA damage checkpoint Chk1 activation – imaging, HeLa, hydroxyurea, phospho-Chk1 antibody, percent positive cells, primary screen (AID 1186); details: hydroxyurea-induced phospho-Chk1 immunofluorescence imaging, higher = more signal
# [5] = blockers of DNA damage checkpoint Chk1 activation – imaging, HeLa, hydroxyurea, phospho-Chk1 nuclear intensity, primary screen (AID 1187); details: hydroxyurea-induced phospho-Chk1 immunofluorescence imaging, higher = more signal
SMILES,composite z-score [1],composite z-score (XIP peptide (Xip251-270)),z-score [2],z-score [3],z-score [4],z-score [5]
COC(=O)C[C@@H]1C[C@H](C)[C@]2(O1)C(=O)N(Cc1ccccc1)c1ccc(NC(C)=O)cc12,-0.16 (inactive),0.295,-1.78,-3.77 (inactive),-0.139 (inactive),-0.194 (inactive)
[N-]=[N+]=NCc1ccccc1C[C@]1(C(=O)NCCN2CCOCC2)N=C(c2ccc(OCCCO)cc2)O[C@H]1c1ccccc1N=[N+]=[N-],0.281 (inactive),0.614,-2.1,-1.02 (inactive),-0.2 (inactive),0.0241 (inactive)
O=C1C[C@@](C(=O)NC2CC2)(c2ccc([N+](=O)[O-])cc2)[C@@H](c2ccc(CO)cc2)N1CC12CC3CC(CC(C3)C1)C2,-0.181 (inactive),0.611,-0.909,-5.08 (inactive),-0.635 (inactive),-0.617 (inactive)
N#Cc1ccc(NN2C(C(O)c3ccc([N+](=O)[O-])cc3)C=CC3C(=O)N(c4ccccc4)C(=O)C32)cc1 (stereo not drawn),0.311 (inactive),0.807,0.272,-4.27 (inactive),0.446 (inactive),0.5 (inactive)
C=CC[C@@]1(C(=O)O)N=C(c2ccc(OCCCO)cc2)O[C@@H]1c1ccccc1N=[N+]=[N-],0.926 (inactive),0.823,-0.814,-6.19 (inactive),0.103 (inactive),-0.0861 (inactive)
NC(=O)NCC#Cc1ccc2c(c1)[C@]1(C(=O)N2)[C@H](C(=O)NC[C@H](O)c2ccccc2)[C@H]2C(=O)O[C@H](c3ccccc3)[C@H](c3ccccc3)N2[C@@H]1c1ccc(O)cc1,5.26 (inactive),0.432,0.872,-4.24 (inactive),-0.0342 (inactive),-0.468 (inactive)
CC(C)NC(=O)[C@@H]1c2ccccc2C(=O)N(Cc2ccccc2)[C@H]1c1ccc(CO)cc1,0.747 (inactive),-0.138,-0.679,-2.9 (inactive),-0.0443 (inactive),0.0197 (inactive)
C=CC[C@@]1(C(=O)NCC(O)CO)N=C(c2ccc(OCCCO)cc2)O[C@@H]1c1ccccc1N=[N+]=[N-] (stereo partly drawn),1.06 (inactive),0.885,-1.84,-3.62 (inactive),-0.0138 (inactive),0.107 (inactive)
C=C(COC)/C(=C/C[C@H](OC(=O)c1ccncc1)c1cccc(OCCO)c1)c1cc(C(=O)OC)ccc1OC,1.46 (inactive),0.153,-2.96,-4.05 (inactive),-0.681 (inactive),-0.764 (inactive)
CCOC(=O)C1=CC[C@@H](c2ccccc2Cl)N(S(=O)(=O)c2ccc(C)cc2)C1,0.792 (inactive),0.488,-2.06,-2.78 (inactive),-1.55 (inactive),-1.77 (inactive)
C=CCNC(=O)[C@@H]1[C@H]2C(=O)O[C@H](c3ccccc3)[C@H](c3ccccc3)N2[C@H](c2ccc(O)cc2)[C@@]12C(=O)N(C(=O)OCCOC)c1ccccc12,2.55 (inactive),0.525,-2.07,-2.07 (inactive),0.209 (inactive),0.354 (inactive)
CCCCC=C[C@@H](NC(=O)c1ccco1)c1ccccc1,0.193 (inactive),0.511,-1.19,-0.806 (inactive),-0.164 (inactive),-0.7 (inactive)
O=C/C=C/c1ccc(Cl)cc1,-1.5 (inactive),-0.314,0.364,0.168 (inactive),-0.0674 (inactive),-0.659 (inactive)
O=C1O[C@@H](c2ccccc2)[C@@H](c2ccccc2)N2[C@@H](c3ccc(OCCO)cc3)[C@]3(C(=O)Nc4ccccc43)[C@@H](C(=O)Nc3nc4ccccc4s3)[C@H]12,0.615 (inactive),0.841,-0.161,2.18 (inactive),-0.469 (inactive),-0.781 (inactive)
CC(=O)NCCCC[C@@H]1NC(=O)[C@@H]2C[C@H](C(=O)NCCCCN(C)C)[C@H](c3ccc(O)cc3)N2C1=O,-0.308 (inactive),-0.208,0.101,-0.795 (inactive),-0.396 (inactive),-0.291 (inactive)
O=C(O)[C@H]1C[C@H]2C(=O)NCC(=O)N2[C@H]1c1ccc(O)cc1,0.267 (inactive),-0.212,0.137,-0.43 (inactive),0.0056 (inactive),0.0301 (inactive)
O=C1C2C=CC(C(O)c3ccc(-c4ccccc4)s3)N(n3cnnc3)C2C(=O)N1Cc1ccccc1 (stereo not drawn),-0.457 (inactive),0.951,-0.802,-2.98 (inactive),-0.295 (inactive),-0.514 (inactive)

SMILES,composite z-score [1],composite z-score (XIP peptide (Xip251-270)),z-score [2],z-score [3],z-score [4],z-score [5]
CCOC(=O)[C@H]1C/C=C/C[C@H](C(=O)OCC)C(=O)O[C@H]2[C@@H](OC)O[C@H](CO)[C@@H](OC(=O)Nc3ccc4c(c3)OCO4)[C@@H]2OC1=O,1.28 (inactive),0.832,-1.95,-2.27 (inactive),-0.18 (inactive),-0.0843 (inactive)
C=C(CCCC)/C(=C/C[C@H](OC(C)=O)c1ccc(CO)o1)c1cnc2ccccc2c1,0.0563 (inactive),0.515,-0.867,-5.74 (inactive),0.0298 (inactive),-0.0373 (inactive)
CC(C)N1C(=O)[C@@]2(c3ccc([N+](=O)[O-])cc3)CC(=O)N(CC34CC5CC(CC(C5)C3)C4)[C@@H]2c2ccc(CO)cc21,-0.43 (inactive),0.52,0.115,-0.734 (inactive),0.18 (inactive),-0.0138 (inactive)
O=C1O[C@H](c2ccccc2)[C@H](c2ccccc2)N2[C@H]1[C@@H](C(=O)N1CCN(c3ncccn3)CC1)[C@]1(C(=O)Nc3ccccc31)[C@H]2c1ccc(OCCO)cc1,-0.161 (inactive),0.219,-2.39,2.46 (inactive),-0.54 (inactive),-1.1 (inactive)
CC(C)(C)OC(=O)CC[C@@]1(C(=O)NCCN2CCOCC2)N=C(c2ccc(OCCCO)cc2)O[C@@H]1c1ccccc1,1.38 (inactive),0.825,0.248,-4.84 (inactive),-0.396 (inactive),-0.395 (inactive)
CCOC(=O)C1=CCC(c2ccc(C#N)cc2)N(S(=O)(=O)c2ccc(C)cc2)C1 (stereo not drawn),1.79 (inactive),0.766,-1.33,-3.74 (inactive),-0.308 (inactive),-1.22 (inactive)
CN1CCC(CCCO)=CC1c1ccc(CN2CCCC2)cc1 (stereo not drawn),0.426 (inactive),0.506,-1.18,-2.07 (inactive),0.56 (inactive),0.903 (inactive)
O=C(CS)NCCCCCCNC(=O)[C@H]1C[C@H]2C(=O)N3CCC[C@H]3C(=O)N2[C@H]1c1cccc(OCCO)c1,0.517 (inactive),0.773,-0.0979,-3.15 (inactive),-0.188 (inactive),-0.318 (inactive)
[N-]=[N+]=NCc1ccccc1C[C@]1(C(=O)NCC(O)CO)N=C(c2ccc(OCCCO)cc2)O[C@H]1c1ccccc1N=[N+]=[N-] (stereo partly drawn),-0.188 (inactive),0.0926,-2.25,-3.25 (inactive),-0.985 (inactive),-1.52 (inactive)
O=C1[C@]2(CO)C=C(Br)[C@@H](C[C@@H]2c2ccccc2)[C@@]12CO2,-0.0567 (inactive),0.0525,0.808,-2.52 (inactive),-0.0932 (inactive),-0.0264 (inactive)
Cc1ccc(S[C@]2(C(=O)NCc3ccccc3)CC(=O)N(Cc3ccccc3Cl)[C@@H]2c2ccc(CO)cc2I)cc1,0.935 (inactive),0.348,-0.496,-1.91 (inactive),0.0452 (inactive),0.0687 (inactive)
O=C(CS)NCCCCCCNC(=O)[C@@H]1C[C@@H]2C(=O)N3CCC[C@H]3C(=O)N2[C@@H]1c1ccc(O)cc1,0.689 (inactive),0.422,0.331,-3.65 (inactive),-0.0018 (inactive),0.499 (inactive)
C#CCN(C(/C=C/c1ccccc1)CO)C(C(=O)O)c1ccccc1 (stereo not drawn),0.194 (inactive),-0.722,-2.23,0.9 (inactive),0.301 (inactive),0.353 (inactive)
CCOC(=O)C[C@H]1[C@H](OC(=O)Cc2ccc3c(c2)OCO3)[C@@H](NC(=O)C2CCCCC2)c2cc(OCCCO)ccc2N1C(=O)Cc1ccc(OC)cc1,-0.219 (inactive),0.128,-0.383,-2 (inactive),-0.585 (inactive),-0.868 (inactive)
C=CCN1C(=O)[C@]2(O[C@H](CCO)[C@@H]([Si](C)(C)c3ccc(OC)cc3)[C@@H]2C)c2cc(NC(=O)[C@H](C)O)ccc21,1.46 (inactive),0.822,-2.74,-5.5 (inactive),1.42 (inactive),0.436 (inactive)
C[C@]1(C(=O)NCc2ccccc2)c2ccccc2C(=O)N(Cc2ccc(OC(F)(F)F)cc2)[C@H]1c1ccc(CO)cc1,0.379 (inactive),0.317,-2.01,-3.67 (inactive),-0.347 (inactive),-0.341 (inactive)
